The target of test [1] is Lysosomal acid glucosylceramidase (Homo sapiens) (UniProt P04062). The experiment in a line: Glucocerebrosidase-p2 (AID 348; in the data active means potency below about 10 µM; further: potency means the concentration at half of the fitted maximal effect). To be noted: purified GBA, blue fluorogenic substrate, 40 min. The essentials:
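Normal human glucocerebrosidase (0.2 nM) with blue fluorogenic substrate (80 uM final) in citrate/phosphate pH 5.9 with 10mM sodium taurocholate, 0.01% tween-20; 40 min RT, NaOH/glycine stop; fluorescence Ex 365/Em 440; AC50 from a titration from 0.6 nM upwards.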

For test [2], the target named is Cytochrome P450 1A2 (Homo sapiens) (UniProt P05177). The experiment in a line: p450-cyp1a2 (AID 410; calls by dose curve; further: potency means the concentration at half of the fitted maximal effect). To be noted: recombinant CYP1A2, luciferin-ME demethylation, luminescence; series mostly up to 57 µM. The procedure, abridged: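 Luminescent demethylation readout: Luciferin-ME (100uM, equal to Km) turned over by 20nM CYP1A2 for 60 min at room temperature after NADPH regeneration addition, following 10 min compound preincubation. Normalization used 57 uM furafylline as full inhibition.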
Chain of Cytochrome P450 1A2 (Homo sapiens) (P05177 whole entry, looked up): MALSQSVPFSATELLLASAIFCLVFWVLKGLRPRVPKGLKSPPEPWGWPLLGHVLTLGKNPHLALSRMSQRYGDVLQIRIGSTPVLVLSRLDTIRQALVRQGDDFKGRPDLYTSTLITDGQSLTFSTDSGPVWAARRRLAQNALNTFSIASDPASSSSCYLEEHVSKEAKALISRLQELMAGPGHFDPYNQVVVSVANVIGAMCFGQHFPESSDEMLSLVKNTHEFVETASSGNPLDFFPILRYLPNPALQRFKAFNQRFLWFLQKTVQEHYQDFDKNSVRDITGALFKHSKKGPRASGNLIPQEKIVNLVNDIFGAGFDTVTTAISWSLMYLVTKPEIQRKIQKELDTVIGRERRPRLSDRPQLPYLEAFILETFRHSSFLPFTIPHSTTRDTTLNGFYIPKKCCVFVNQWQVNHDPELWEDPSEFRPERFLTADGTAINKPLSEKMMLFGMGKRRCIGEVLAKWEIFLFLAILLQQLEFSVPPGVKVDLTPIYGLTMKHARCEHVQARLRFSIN

Test [3] can be described thus: NFAT Signaling Pathway (AID 444; active means well fitted curve in either direction with a large enough effect, not every such curve was filed as active;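 further: carbachol stimulus at about its EC50 of 1 µM final; on the % scale 0 is the no-effect control and ±100 the full control effect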). To be noted: Jurkat NFAT-bla M1, carbachol, beta-lactamase ratio, 5 h; at 7.69 µM (top of the series) unless noted. The procedure, abridged:
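Jurkat cells carrying an NFAT-driven β-lactamase reporter and co-transfected muscarinic M1 receptor were treated with compound plus carbachol (1 uM final, an EC50 level) for 5 h at 37 °C. CCF4 loading followed for 1 h at RT; 460/530 nm ratio gave %activity.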

A short description of test [4]: Stat Signaling Pathway (AID 446; active means well fitted curve in either direction with a large enough effect, not every such curve was filed as active;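 further: ME-180 cervical cancer cells given 40 pM IL-6 alongside compound; SIE-controlled beta-lactamase reporter measured as 460/530 nm FRET emission ratio; on the % scale 0 is the no-effect control and ±100 the full control effect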). To be noted: ME-180 SIE beta-lactamase reporter, IL-6 stimulated, 5 h; at 7.69 µM (top of the series) unless noted. The essentials: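 Emission at 460 and 530 nm (excitation 405 nm) reports SIE-controlled beta-lactamase in ME-180 cells. Cells received compound with 40 pM IL-6 for 5 hrs at 37 C; data scaled between 300 pM IL-6 and 125 nM JAK-inhibitor controls.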

Test [5] concerns the target Glucocorticoid receptor (Homo sapiens) (UniProt P04150). The experiment in a line: GR-GFP Redistribution (AID 450;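 active means compounds whose dose series gives a full or clear partial fitted curve of increased nuclear translocation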; further: potency means the concentration at half of the fitted maximal effect). The conditions noted are these: U2OS GR-GFP nuclear translocation, laser cytometry, 2 h.
Test [6] shares this target. The experiment in a line: GR-EFC Redistribution (AID 451; calls by dose curve; further: potency means the concentration at half of the fitted maximal effect). To be noted: CHO-K1 GR-EFC translocation, beta-gal luminescence, 2 h. The procedure, abridged: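 CHO-K1 cells stably expressing nuclear-localized β-gal enzyme acceptor and GR fused C-terminally to the enzyme donor fragment; ligand-driven nuclear translocation restores β-gal by complementation. Compounds titrated up to 46 uM final, 2 h at 37 °C; luminescence read.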

Test [7] concerns the target Mitogen-activated protein kinase 10 (Mus musculus) (UniProt Q61831). The experiment in a line: JNK3 AlphaScreen Assay (AID 530; active means well fitted curve in either direction with a large enough effect, not every such curve was filed as active;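 further: kinase came from lysate of stimulated human HepG2 cells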; further: potency means the concentration at half of the fitted maximal effect). The conditions noted are these: JNK3 lysate, c-Jun phosphorylation; series mostly up to 57.1 µM. The procedure, abridged:
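Phosphorylation of biotinylated GST-cJun(1-79) at Ser73 is measured by AlphaScreen proximity luminescence. Enzyme is JNK3 in HepG2 lysates activated with interleukin-1beta and tumor necrosis factor alpha; ATP is 10 uM final.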

The target of test [8] is 3',5'-cyclic-AMP phosphodiesterase 4B (Homo sapiens) (UniProt Q07343). The experiment in a line: qHTS Assay for Inhibitors of PDE-IV (AID 607; active means well fitted activation curve with a large enough effect in the main read-out, with a control signal flat, not every such curve was filed as active; further: % of control where 0% means no effect). To be noted: HEK293 ACTOne CNG channel cells, membrane potential fluorescence; series mostly up to 22.9 µM. The essentials: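 The readout is membrane depolarisation from a cAMP-sensing CNG channel, detected with a potential dye at ex 535/em 590. Cells were HEK293-derived (endogenous PDE-IV) at 1000 cells/well, titrated up to 22.9 uM final.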
Chain of 3',5'-cyclic-AMP phosphodiesterase 4B (Homo sapiens) (Q07343 whole entry, looked up): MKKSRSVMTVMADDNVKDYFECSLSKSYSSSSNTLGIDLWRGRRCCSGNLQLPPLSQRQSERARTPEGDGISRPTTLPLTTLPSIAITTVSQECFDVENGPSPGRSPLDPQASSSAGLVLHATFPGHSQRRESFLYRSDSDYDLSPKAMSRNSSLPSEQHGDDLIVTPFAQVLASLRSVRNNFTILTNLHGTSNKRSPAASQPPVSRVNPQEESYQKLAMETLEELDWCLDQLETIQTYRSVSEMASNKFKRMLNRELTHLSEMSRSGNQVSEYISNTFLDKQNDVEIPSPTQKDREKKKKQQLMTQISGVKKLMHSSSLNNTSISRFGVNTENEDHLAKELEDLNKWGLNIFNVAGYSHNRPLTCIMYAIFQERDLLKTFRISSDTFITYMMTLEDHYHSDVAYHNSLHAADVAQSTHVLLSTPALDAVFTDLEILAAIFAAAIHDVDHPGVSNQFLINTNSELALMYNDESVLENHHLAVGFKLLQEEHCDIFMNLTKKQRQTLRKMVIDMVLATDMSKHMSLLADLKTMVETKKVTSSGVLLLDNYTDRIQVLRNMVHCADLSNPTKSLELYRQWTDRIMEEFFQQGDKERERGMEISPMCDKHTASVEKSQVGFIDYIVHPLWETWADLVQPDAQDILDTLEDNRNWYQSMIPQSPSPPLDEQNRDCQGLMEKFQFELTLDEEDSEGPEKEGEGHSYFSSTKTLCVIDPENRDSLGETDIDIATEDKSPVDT
(In qHTS, concentration-response curves come from the screen itself.)

The target of test [9] is Cytochrome P450 3A4 (Homo sapiens) (UniProt P08684). The experiment in a line: qHTS Assay for Inhibitors and Substrates of Cytochrome P450 3A4 (AID 884). Further: potency means the concentration at half of the fitted maximal effect; nearly all actives have a fitted effect of over 50% in size. The conditions noted are these: recombinant CYP3A4, Luciferin-PPXE luminescence; series mostly up to 57.1 µM. The procedure, abridged:
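Luminescent readout of luciferin produced by CYP3A4 (20 nM) dealkylation of Luciferin-PPXE, 25 uM (its KM). NADPH-driven reaction ran 60 min at RT after 10 min compound preincubation; data scaled to 57 uM ketoconazole as 100% inhibition.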

For test [10] the target is unchanged. The experiment in a line: qHTS Assay for Activators of Cytochrome P450 3A4 (AID 885). Further: nearly all actives have a fitted effect of over 65% in size. The conditions noted are these: recombinant CYP3A4, Luciferin-PPXE luminescence, 60 min; series mostly up to 57.1 µM. The essentials: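 Activators are scored by enhanced luminescence from CYP3A4 conversion of luciferin-PPXE (25uM, equal to KM) to luciferin, after 60 min at RT with an NADPH-regenerating system.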

The target in test [11] is Cytochrome P450 2C19 (Homo sapiens) (UniProt P33261). The experiment in a line: qHTS Assay for Inhibitors and Substrates of Cytochrome P450 2C19 (AID 899). Further: potency means the concentration at half of the fitted maximal effect; nearly all actives have a fitted effect of over 60% in size. To be noted: recombinant CYP2C19, luciferin-H EGE luminescence; series mostly up to 57.1 µM. The procedure, abridged: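 Human CYP2C19 (5nM) with Luciferin-H EGE at 10uM (its KM) in 50mM KPO4 was preincubated with compound for 10 min at 37C. NADPH regeneration started a 60 min 37C reaction. Luciferin was read by luminescence, normalized to 57uM ketoconazole.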
Chain of Cytochrome P450 2C19 (Homo sapiens) (P33261 whole entry, looked up): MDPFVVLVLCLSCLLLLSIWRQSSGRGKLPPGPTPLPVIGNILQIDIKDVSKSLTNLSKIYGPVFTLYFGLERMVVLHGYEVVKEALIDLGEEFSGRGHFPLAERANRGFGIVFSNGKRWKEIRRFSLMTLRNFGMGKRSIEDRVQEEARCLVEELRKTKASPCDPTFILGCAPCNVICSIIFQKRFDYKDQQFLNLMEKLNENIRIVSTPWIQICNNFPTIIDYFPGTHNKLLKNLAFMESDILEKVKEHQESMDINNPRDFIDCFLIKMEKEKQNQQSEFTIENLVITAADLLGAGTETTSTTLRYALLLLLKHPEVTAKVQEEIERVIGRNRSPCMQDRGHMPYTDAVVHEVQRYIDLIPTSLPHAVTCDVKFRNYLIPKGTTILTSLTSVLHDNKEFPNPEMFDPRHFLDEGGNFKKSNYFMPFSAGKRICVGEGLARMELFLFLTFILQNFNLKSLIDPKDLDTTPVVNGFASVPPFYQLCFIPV

Test [12] addresses Dual specificity protein kinase CLK4 (Homo sapiens) (UniProt Q9HAZ1). The experiment in a line: qHTS Assay for Inhibitors of CDC-like Kinase 4 (Kinase-Glo Assay) (AID 1770). Further: nearly all actives have a fitted effect of over 65% in size. Further: potency means the concentration at half of the fitted maximal effect. The conditions noted are these: recombinant Clk4, Kinase-Glo ATP depletion luminescence; series mostly up to 66.7 µM. The procedure, abridged:
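Recombinant human Clk4 (25 nM) phosphorylated RS repeat peptide (100 uM) with 1 uM ATP in Tris pH 7.5/MgCl2/EGTA/DTT/Triton buffer for 4.5 h at room temperature. Residual ATP was quantified by Kinase-Glo luciferase luminescence.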

For test [13] the target is unchanged. The experiment in a line: qHTS Assay for Inhibitors of CDC-like Kinase 4 (ADP-Glo Assay) (AID 1771). Further: nearly all actives have a fitted effect of over 70% in size. Further: potency means the concentration at half of the fitted maximal effect. The conditions noted are these: recombinant CLK4, ADP-Glo luminescence; series mostly up to 80 µM. The procedure, abridged: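 ADP production was read by ADP-Glo luminescence after residual ATP depletion, following 1 h room-temperature reaction of 25 nM Clk4, 1 uM ATP and 100 uM RS peptide with MgCl2, EGTA, DTT and Triton X-100.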

The target is the same in test [14]. The experiment in a line: qHTS Assay for Inhibitors of CDC-like Kinase 4 (ADP-FP Assay) (AID 1795). Further: nearly all actives have a fitted effect of over 60% in size. Further: potency means the concentration at half of the fitted maximal effect. To be noted: Transcreener ADP fluorescence polarization; series mostly up to 50 µM. The procedure, abridged:
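Recombinant human Clk4 (6.25 nM) phosphorylated RS repeat peptide (100 uM) with 1 uM ATP in Tris pH 7.5/MgCl2/EGTA/DTT/Triton buffer for one hour. ADP was quantified by Transcreener competitive fluorescence polarization against an ADP calibration curve.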

The target of test [15] is Ubiquitin carboxyl-terminal hydrolase 1 (Homo sapiens) (UniProt O94782). The experiment in a line: Inhibitors of USP1/UAF1: Pilot qHTS (AID 504865).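 Further: rhodamine fluorescence freed from ubiquitin-rhodamine substrate followed over time; top concentration of the series differs between compounds; on the % scale 0 is the no-effect control and ±100 the full control effect; nearly all actives have a fitted effect of over 35% in size.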 The conditions noted are these: purified USP1/UAF1, Ub-rhodamine cleavage fluorescence; series mostly up to 54.9 µM. The procedure, abridged:
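USP1/UAF1 complex (1nM) preincubated with compound 15 min at room temperature, then Ub-Rho substrate (150nM final) added. Fluorescence read kinetically at 480/540 nm, 6 reads every 60 seconds. Buffer: 50mM HEPES pH 7.8, 0.5mM EDTA, 0.1 mg/ml BSA, 1mM TCEP, 0.01% Tween-20.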

A short description of test [16]: Primary qHTS for small molecule stabilizers of the endoplasmic reticulum resident proteome: Secreted ER Calcium Modulated Protein (SERCaMP) assay (AID 1508630). Further: on the % scale 0 is the no-effect control and ±100 the full control effect. To be noted: SH-SY5Y GLuc-SERCaMP (Gaussia luciferase released on ER calcium loss) secretion, thapsigargin, luminescence; series mostly up to 38.4 µM. The essentials:
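The SH-SY5Y reporter protocol was run at 3 concentrations up to 38.3 uM (primary) or 11 concentrations (follow-up): 16 h compound, 100 nM thapsigargin for 4 h, then extracellular luciferase luminescence.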

In test [17] the target is Cytochrome P450 2D6 (Homo sapiens) (UniProt P10635). The experiment in a line: qHTS Assay for Inhibitors and Substrates of Cytochrome P450 2D6 (AID 891). Further: potency means the concentration at half of the fitted maximal effect; nearly all actives have a fitted effect of over 60% in size. The conditions noted are these: recombinant CYP2D6, luciferin-ME EGE luminescence; series mostly up to 57.1 µM. The essentials:
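Luminescent read-out of luciferin formed by 5 nM human CYP2D6 demethylating 30 uM Luciferin-ME EGE (Km level) over 60 min at room temperature after NADPH regeneration addition. Data normalized to full inhibition by 1.43 uM quinidine.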

Test [18] can be described thus: AP1 Signaling Pathway (AID 357; active means well fitted curve in either direction with a large enough effect, not every such curve was filed as active;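 further: ME-180 reporter cells stimulated with EGF at its EC50 level; on the % scale 0 is the no-effect control and ±100 the full control effect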). To be noted: ME-180 (cervical carcinoma) AP-1-bla reporter, EGF-induced, beta-lactamase ratio, 5 h; at 7.69 µM (top of the series) unless noted. The essentials:
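AP-1-bla ME-180 cells, Opti-MEM + 0.5% dialyzed FBS, plated overnight 37 °C. Cpd titration + EC50 EGF, 5 h 37 °C. CCF4 2.5 h RT; ex 405, em 460/530 ratio → %activity, AC50.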

Values without a mark were called inactive. Results filed as inconclusive are left out. Calls of active or inactive are those of the source. Unless noted, the call rests on the fitted dose curve; in most records, active means well fitted curve in the direction sought with a large enough effect; inconclusive means small, poorly fitted or top-dose-only effect, or another doubt; inactive means no such curve, though single readings can be large; an effect the other way counts as inactive or inconclusive.

Chain of Lysosomal acid glucosylceramidase (Homo sapiens) (P04062 whole entry, looked up): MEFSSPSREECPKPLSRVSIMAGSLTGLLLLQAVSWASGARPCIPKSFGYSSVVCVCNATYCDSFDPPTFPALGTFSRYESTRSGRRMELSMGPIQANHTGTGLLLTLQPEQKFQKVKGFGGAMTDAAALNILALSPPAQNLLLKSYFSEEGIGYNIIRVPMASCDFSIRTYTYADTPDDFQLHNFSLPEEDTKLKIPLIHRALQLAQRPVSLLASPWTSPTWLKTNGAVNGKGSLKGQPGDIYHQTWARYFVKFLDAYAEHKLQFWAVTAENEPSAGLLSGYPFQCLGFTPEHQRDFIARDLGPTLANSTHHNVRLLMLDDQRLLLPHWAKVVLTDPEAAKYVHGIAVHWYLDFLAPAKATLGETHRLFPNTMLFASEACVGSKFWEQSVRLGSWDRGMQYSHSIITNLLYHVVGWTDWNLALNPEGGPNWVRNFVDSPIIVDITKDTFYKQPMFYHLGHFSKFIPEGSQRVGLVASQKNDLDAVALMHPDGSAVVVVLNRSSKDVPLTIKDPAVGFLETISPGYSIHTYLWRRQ
Chain of Dual specificity protein kinase CLK4 (Homo sapiens) (Q9HAZ1 whole entry, looked up): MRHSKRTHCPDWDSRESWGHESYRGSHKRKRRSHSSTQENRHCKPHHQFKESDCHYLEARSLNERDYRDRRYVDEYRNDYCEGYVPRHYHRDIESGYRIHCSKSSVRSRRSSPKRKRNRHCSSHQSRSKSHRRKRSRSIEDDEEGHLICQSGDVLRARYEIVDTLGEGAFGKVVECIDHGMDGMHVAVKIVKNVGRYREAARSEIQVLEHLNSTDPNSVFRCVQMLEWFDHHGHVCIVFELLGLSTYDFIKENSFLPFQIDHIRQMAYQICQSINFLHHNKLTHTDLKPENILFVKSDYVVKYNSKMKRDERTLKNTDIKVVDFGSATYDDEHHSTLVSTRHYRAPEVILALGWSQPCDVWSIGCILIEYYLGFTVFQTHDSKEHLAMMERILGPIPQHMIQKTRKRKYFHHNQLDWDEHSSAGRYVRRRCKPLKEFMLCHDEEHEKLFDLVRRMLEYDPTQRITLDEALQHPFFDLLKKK
Chain of Cytochrome P450 3A4 (Homo sapiens) (P08684 whole entry, looked up): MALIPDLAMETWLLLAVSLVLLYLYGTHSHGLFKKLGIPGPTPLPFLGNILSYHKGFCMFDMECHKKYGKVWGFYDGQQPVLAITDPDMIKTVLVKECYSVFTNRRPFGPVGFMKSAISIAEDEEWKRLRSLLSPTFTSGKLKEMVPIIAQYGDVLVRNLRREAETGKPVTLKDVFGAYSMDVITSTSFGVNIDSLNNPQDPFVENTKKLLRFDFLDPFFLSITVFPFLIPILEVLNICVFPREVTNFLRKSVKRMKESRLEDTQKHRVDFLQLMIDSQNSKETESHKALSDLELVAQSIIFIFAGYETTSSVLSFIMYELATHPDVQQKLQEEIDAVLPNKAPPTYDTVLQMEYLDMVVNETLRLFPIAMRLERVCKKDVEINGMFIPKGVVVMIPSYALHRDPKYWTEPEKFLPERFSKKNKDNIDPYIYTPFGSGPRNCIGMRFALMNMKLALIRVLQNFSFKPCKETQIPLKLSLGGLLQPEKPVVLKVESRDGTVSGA
Chain of Glucocorticoid receptor (Homo sapiens) (P04150 whole entry, looked up, the tested form may be a part): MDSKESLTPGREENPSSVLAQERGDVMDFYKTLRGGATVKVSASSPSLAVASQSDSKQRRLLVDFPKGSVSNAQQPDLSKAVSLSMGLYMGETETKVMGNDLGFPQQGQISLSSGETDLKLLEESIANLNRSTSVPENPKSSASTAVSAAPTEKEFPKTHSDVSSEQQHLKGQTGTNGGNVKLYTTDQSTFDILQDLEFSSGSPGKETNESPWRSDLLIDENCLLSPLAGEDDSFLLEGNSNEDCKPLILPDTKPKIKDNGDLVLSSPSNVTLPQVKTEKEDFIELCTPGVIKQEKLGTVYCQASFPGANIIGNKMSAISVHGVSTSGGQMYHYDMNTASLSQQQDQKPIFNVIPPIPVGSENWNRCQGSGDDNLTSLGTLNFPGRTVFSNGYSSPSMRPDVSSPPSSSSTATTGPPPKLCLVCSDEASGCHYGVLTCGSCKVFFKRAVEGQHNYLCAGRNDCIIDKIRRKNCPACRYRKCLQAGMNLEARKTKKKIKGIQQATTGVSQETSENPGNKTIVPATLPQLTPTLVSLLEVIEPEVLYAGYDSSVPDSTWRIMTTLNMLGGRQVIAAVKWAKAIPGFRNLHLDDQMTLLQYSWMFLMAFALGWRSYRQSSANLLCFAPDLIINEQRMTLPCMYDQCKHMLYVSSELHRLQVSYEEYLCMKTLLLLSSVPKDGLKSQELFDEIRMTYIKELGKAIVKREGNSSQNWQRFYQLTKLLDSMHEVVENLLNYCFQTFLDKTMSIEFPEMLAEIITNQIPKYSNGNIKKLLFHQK
Chain of Ubiquitin carboxyl-terminal hydrolase 1 (Homo sapiens) (O94782 whole entry, looked up): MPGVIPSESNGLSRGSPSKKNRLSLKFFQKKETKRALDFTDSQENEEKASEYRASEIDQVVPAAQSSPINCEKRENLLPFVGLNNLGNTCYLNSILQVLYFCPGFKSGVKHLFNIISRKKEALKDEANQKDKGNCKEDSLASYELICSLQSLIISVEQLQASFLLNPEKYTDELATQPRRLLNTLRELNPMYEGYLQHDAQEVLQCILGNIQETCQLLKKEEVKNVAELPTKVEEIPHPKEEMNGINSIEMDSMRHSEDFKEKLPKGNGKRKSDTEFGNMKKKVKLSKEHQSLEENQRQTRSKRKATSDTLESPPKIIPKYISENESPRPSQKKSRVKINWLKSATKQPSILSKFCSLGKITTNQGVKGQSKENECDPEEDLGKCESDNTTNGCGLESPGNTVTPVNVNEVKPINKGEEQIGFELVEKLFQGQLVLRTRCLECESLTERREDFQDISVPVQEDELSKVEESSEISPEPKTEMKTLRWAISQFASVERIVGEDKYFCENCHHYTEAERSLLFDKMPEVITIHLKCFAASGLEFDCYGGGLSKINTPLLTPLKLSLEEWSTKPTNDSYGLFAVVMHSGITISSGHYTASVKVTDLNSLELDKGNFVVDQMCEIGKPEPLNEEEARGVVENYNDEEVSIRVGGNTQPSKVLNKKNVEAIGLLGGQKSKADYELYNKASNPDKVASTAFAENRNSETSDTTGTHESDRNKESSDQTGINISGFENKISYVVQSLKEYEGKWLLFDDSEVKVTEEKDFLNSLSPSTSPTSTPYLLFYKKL

As to `COc1cccc(-c2ccc3ncnc(N(C)C)c3c2)c1`, the Potency in test [1] was more than 11.4 µM; in [2] it was 0.794 µM (active); in test [5], more than 46 µM; in test [6], more than 46 µM; in [9], 7.94 µM (active); in test [11] it was 3.16 µM (active). Besides, the Potency in [12] is 4.47 µM (active); in [13], 3.16 µM (active); in [14], 2.51 µM (active). Further, the activity change, negative = inhibition in test [3] was 27.5%. The activity, negative = inhibition in test [4] is -13.9%. Also, the Potency result in [7], in test [8], in test [10] and in test [15] was “inactive” each time. Further, the outcome in [16] was inactive.
With `COc1cccc(Cn2c(=O)c(-c3cn(C)c4ccccc34)nc3cnc(OC)nc32)c1`, the Potency in [1] was more than 11.4 µM; in test [2], 15.8 µM (active); in test [5], more than 9.22 µM; in test [6], more than 46 µM; in test [9], 7.94 µM (active). The activity change, negative = inhibition in [3] is 1.88%. The Potency entry in [7], in [8], in [10], in [12], in [13] and in test [14] was “inactive” in each case. For the same compound, the outcome in test [16] was inactive.
As to `COc1ccccc1CNc1ncnc2ccc(-c3ccc4c(c3)OCO4)cc12`, the Potency in [1] is more than 11.4 µM; in test [2], 0.794 µM (active); in test [5], more than 46 µM; in test [6], more than 46 µM; in test [9], 1.26 µM (active); in test [17] it was 0.794 µM (active). Also, the Potency in test [11] was 3.16 µM (active); in test [12], 0.0794 µM (active); in [13], 0.158 µM (active); in test [14], 0.0251 µM (active). Moreover, the activity change, negative = inhibition in [3] was -26.5%. In test [4], the activity, negative = inhibition is -7.21%. Moreover, the Potency result in test [7], in test [10] and in test [15] was “inactive” in each case. The outcome in [16] was inactive.
For `COc1cccc(Cn2c(=O)c(-c3cccs3)nc3cnc(N4CCNCC4)nc32)c1`, the Potency in test [1] was more than 11.4 µM; in [2] it was 15.8 µM (active); in test [5], more than 9.22 µM; in test [6], more than 46 µM; in test [7], 3.98 µM [activator] (active). In [4], the activity, negative = inhibition is 114% [activator] (active). Also, the Potency entry in test [8], in test [10], in [12], in test [13], in test [14] and in [15] was “inactive” throughout. The outcome in test [16] was inactive.
Consider `CN(C)c1ncc2nc(-c3cccs3)c(=O)n(Cc3cccs3)c2n1`, for which the values for the Potency in [1], in test [5] and in [6] were more than 11.4 µM, more than 9.22 µM and more than 46 µM, respectively. Further, the activity change, negative = inhibition in test [18] is 21.5%. The Potency entry in test [7], in test [8], in test [10], in test [12], in test [13] and in [14] was “inactive” throughout. Moreover, the Potency entry in test [15] was “inactive”. Also, in [16], the result was inactive.
For `COc1cccc(Cn2c(=O)c(-c3cccs3)nc3cnc(N4CCOCC4)nc32)c1`, the Potency is more than 11.4 µM in test [1], more than 9.22 µM in test [5] and more than 46 µM in test [6]. Besides, the activity change, negative = inhibition in test [18] was 21.6%; in [3], 5.78%. The Potency entry in test [8], in [12], in test [13], in test [14] and in test [15] was “inactive” in each case. The result in [16] was inactive.

The values above are taken from PubChem BioAssay (NCATS).
